# MARV entry inh – Marburg virus entry inhibition; Marburg virus pseudotype entry/binding inhibition, cell-based; Potency, µM (doses to about 49.2 µM), usual class: inhibitors; 6.5% of 18,000 active
# Lassa entry – inhibitors of Lassa virus binding or entry into cells; Lassa virus pseudotyped entry inhibition, cell-based qHTS; Potency, µM (doses to about 49.2 µM), hits mostly inhibitors; 4.1% of 18,000 active
# Hits are given with their value; n = inactive; u = inconclusive; x = not tested or not shown; ! = repeats disagree; [ ] = dose if it differs, or a comment. Compounds with a hit are over-represented: about 7.1% of the library has one in this group of screens. The call rests on the fitted dose curve; tested in HEK293 cells.
SMILES,MARV entry inh,Lassa entry
COc1ccc(CN2CCC(n3cc(C(=O)N4CCCC4)nn3)CC2)c(OC)c1C,n,n
O=C(O)c1cc2ccccc2[nH]1,n,n
CC(C)=CCC[C@](C)(O[C@@H]1O[C@H](CO)[C@@H](O)[C@H](O)[C@H]1O)[C@H]1CC[C@]2(C)[C@@H]1[C@H](O)C[C@@H]1[C@@]3(C)CC[C@H](O[C@@H]4O[C@H](CO)[C@@H](O)[C@H](O)[C@H]4O[C@@H]4O[C@H](CO)[C@@H](O)[C@H](O)[C@H]4O)C(C)(C)[C@@H]3[C@@H](O)C[C@]12C,u,n
O=S1(=O)CCSC[C@@H](CN2CCCC2)N1,n,n
CCN[C@H](C)Cc1cccc(C(F)(F)F)c1,n,n
CC(C)C(NS(C)(=O)=O)c1nnc2n1CCN(Cc1ccc(Cl)cc1)CC2 (centres undefined),n,n
C=C1CCC2C(CC2(C)C)C(=C)CC/C1=N/O (centres undefined),n,n
O=C(C1CCCCC1)N1C[C@@H](n2cc(-c3ccc(F)cc3)nn2)[C@@H](O)C[C@@H]1c1ccccc1,n,x
O=C(NCC1Cc2cccc(-c3ncccn3)c2O1)c1cccc(-c2ccccc2F)c1 (centres undefined),n,n
Nc1nccs1,n,n
O=C(NCC1Cc2cccc(-c3cnccn3)c2O1)c1ccc(F)c(Cl)c1 (centres undefined),11µM,n
CCNC(=O)c1cc(NC(=O)COC)cc2nc(-c3ccncc3)n(C)c12,n,n
OC1(c2ccc(Cl)c(C(F)(F)F)c2)CCN(CCCC(c2ccc(F)cc2)c2ccc(F)cc2)CC1,2.8µM,11µM
N[C@@H](Cc1ccc(O)cc1)C(=O)O,n,n
CCN1C(=NCCc2cccnc2)NC(c2ccccc2)C(C(=O)OC)=C1C (centres undefined),u,n[8.59 µM]
COc1cccc2c1C(=O)c1c(O)c3c(c(O)c1C2=O)C[C@@](O)(C(C)=O)C[C@@H]3O[C@H]1C[C@H](N)[C@H](O)[C@H](C)O1,u,35.5µM!
CC(Cc1cccc(C(F)(F)F)c1)NCCCc1ccccc1 (centres undefined),14µM,32µM
CC(NC(=O)c1cc(F)ccc1F)c1nnc2n1CCN(Cc1ccccc1O)CC2 (centres undefined),n,n
C=C1CC[C@H](O)C/C1=C\C=C1/CCC[C@]2(C)[C@@H]([C@H](C)CCCC(C)C)CC[C@@H]12,n,u
O=C(CCCN1CCN(c2ccccn2)CC1)c1ccc(F)cc1,n,n
CC(C)Nc1cccnc1N1CCN(C(=O)c2cc3cc(NS(C)(=O)=O)ccc3[nH]2)CC1,n,n
CCCCCCN1C[C@H](n2cc(C3CC3)nn2)[C@@H](O)C[C@H]1c1ccc(C)cc1,n,n
CN(C)c1ccc(/C=C2/C(=O)Nc3ccccc32)cc1,8.9µM,u
COc1cc(=O)n2c(c1C(=O)NCc1nonc1C)CCN(C(=O)c1cccc(C)c1C)CC2,u,n
NCCC[C@@H](CC(=O)N[C@@H]1CCCC[C@H]1C(=O)N[C@H](CC(=O)N[C@@H](CCC(=O)O)CC(=O)O)Cc1ccccc1)NC(=O)C[C@H](CO)NC(=O)[C@@H]1CCCC[C@H]1N,n,n
SMILES,MARV entry inh,Lassa entry
O=[N+]([O-])c1ccc2c(c1)S(=O)(=O)C=C2,6.3µM,11µM
CCCCC1=CC2=C(OC(C)=O)C(=O)C(C)(OC(=O)C3CCCC3)C(=O)C2=CO1 (centres undefined),n,n
C[C@@H]1CC[C@H]2C(=O)N(Cc3ccc(Cl)cc3)C[C@H](O)CN2[C@@H]1c1ccc(Br)cc1,n[8.59 µM],n[8.59 µM]
COC(=O)C1=C(C)N(CC#C[Si](C)(C)C)C(=O)N(C(C)=O)C1c1ccccc1 (centres undefined),n[8.59 µM],n[8.59 µM]
COc1cccc(CN(C)C(=O)c2cnn(-c3ncc4c(n3)-c3ccccc3CCC4)c2C)c1,n,u
CCCCCCN1C(=O)CC[C@@]23C1=NC(C(=O)OC)=C(C(=O)OC)[C@@H]2N(Cc1ccccc1)c1ccccc13,n[8.59 µM],n[8.59 µM]
Cc1c(C2CCN(CCc3ccccc3)CC2)noc1-c1ccc(Cl)cc1,11µM,n
COc1ccc2c(c1)OC/C(=C\c1ccc(OC)c(O)c1)C2=O,13µM,n
COC[C@H]1O[C@H](c2ccccc2)C=C[C@H]1OCC=C(C)C,n[8.59 µM],n[8.59 µM]
NC(=O)c1ccc([N+](=O)[O-])cc1Cl,n,n
CN(C)c1ccc(/C=C2\C(=O)Nc3ccccc32)cc1,n,14µM
COc1ccc2c(c1)c(C1=C(c3c[nH]c4ccccc34)C(=O)NC1=O)cn2CCCN(C)C,7.08µM,u
C[C@@H]1O[C@H](O[C@@H]2CC[C@@]3(C=O)[C@H]4CC[C@@]5(C)[C@@H](C6=CC(=O)OC6)CC[C@@]5(O)[C@@H]4CC[C@]3(O)C2)C[C@H](O)[C@@H]1O,3.55µM,3.55µM
CCCCCCCc1cc2ccccc2c2c(C(=O)OC)c(C)c(C(=O)OC)n12,n[8.59 µM],n[8.59 µM]
CC(O)(COc1ccccc1)c1ccc2c(c1)CN(Cc1cccc3ncccc13)CCO2 (centres undefined),n,n
CC(C)C[C@@H]1COc2cccc(NN3CCN(C)CC3)c2S(=O)(=O)N1,n,n
COc1ccc2c(c1)OC(=O)CC2c1ccccc1C (centres undefined),n,n
CC(=O)[C@]12C[C@@H]3CCN(C(=O)N[C@@H]1c1ccccc1)[C@@]32C,u,n[8.59 µM]
Cc1cc(C)c(N(Cc2ccccc2)S(=O)(=O)c2ccc(OCCNC(=O)c3cc4ccccc4o3)cc2)c(C(=O)NO)c1,5µM,13µM
CCN1CCCC1CNC(=O)c1cnn(-c2nccc(-c3cc4ccccc4o3)n2)c1C (centres undefined),u,n
COc1ccc2c(c1)[C@@]13CCCCC1[C@@H](C2)N(C)CC3 (some centres undefined),8.9µM,u
CN1CCC(=C2c3ccccc3C=Cc3ccccc32)CC1,8.9µM,28µM
CNC(=O)Oc1ccc2c(c1)[C@]1(C)CCN(C)[C@@H]1N2C,n,n
Cc1ccc(CN2CC(N3CCN(C(=O)c4ccco4)CC3)CS2(=O)=O)cc1 (centres undefined),n,n
CC(C)C[C@@H]1NC(=O)[C@H](CCCN)NC(=O)[C@H](C(C)C)NC(=O)[C@@H]2CCCN2C(=O)[C@@H](Cc2ccccc2)NC(=O)[C@H](CC(C)C)NC(=O)[C@H](CCCN)NC(=O)[C@H](C(C)C)NC(=O)[C@@H]2CCCN2C(=O)[C@@H](Cc2ccccc2)NC1=O,u,32µM
SMILES,MARV entry inh,Lassa entry
Cc1nc(-c2ccc(-c3ccc(C(=O)N4CCc5cc6c(cc54)C4(CCN(C)CC4)CO6)cc3)c(C)c2)no1,10µM,28.2µM
CC1=C(/C=C/C(C)=C/C=C/C(C)=C/C=C/C=C(C)/C=C/C=C(C)/C=C/C(=O)[C@]2(C)CC(O)CC2(C)C)C(C)(C)CC(O)C1 (some centres undefined),n,n
Cc1ccc2nc(N3CCCCCC3)c(CN(CC3CCCO3)C(=O)c3cncs3)cc2c1 (centres undefined),u,n
CCc1ccccc1OC[C@@H](O)CN[C@H]1CCCc2ccccc21,8.9µM,28µM
CC[C@H](NC(=O)[C@H](CCCN=C(N)N)NC(=O)[C@H](Cc1c[nH]c2ccccc12)NC(=O)[C@@H](N)CS)C(=O)N[C@@H](CCCN=C(N)N)C(=O)N[C@@H](Cc1ccc(O)cc1)C(N)=O,n,n
C[C@H]1[C@H](O)[C@@H](N=[N+]=[N-])CCO[C@H]1c1ccccc1,n[8.59 µM],n[8.59 µM]
C=C1CC[C@H](O)C/C1=C/C=C1\CCC[C@]2(C)[C@@H]([C@H](C)CCCC(C)C)CC[C@@H]12,n,u
